TDP1 cell CPT = qHTS for Inhibitors of human tyrosyl-DNA phosphodiesterase 1 (TDP1): qHTS in cells in presence of CPT. chicken DT40 Tdp1-/-;hTDP1 cells + 20 nM CPT, ATP luminescence, 48 h. Potency, µM (titrated, usually from 46.2 µM), for inactives: top-dose activity change, negative = growth inhibition, actives largely listed as inhibitors. 420,000 tested, 12% active; further: potency means the concentration at half of the fitted maximal effect; nearly all actives have a fitted effect of over 55% in size
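Cell growth measured by CellTiter-Glo luminescence after a minimum 48 h, 37 C compound exposure with 20 nM CPT in Tdp1-knockout DT40 cells stably expressing hTDP1, seeded 400/well; qHTS titration format.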
HT1080 IDH1KD tx = qHTS for induction of synthetic lethality in tumor cells producing 2HG: qHTS for the HT-1080-IDH1KD cell line; HT-1080 IDH1 knockdown viability, ATP luminescence, 48 h; Potency, µM (highest dose often 46.1 µM), inactives show at the top dose activity, negative = toxicity, hits mostly cytotoxic; 360,000 tested, 2% active;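 further: potency means the concentration at half of the fitted maximal effect; 0% = DMSO wells and -100% = cell-free medium wells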
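Knockdown cells (IDH1KD HT-1080) received compounds 2 h after plating at 750 cells/well and were kept 48 h at 37 °C in 5% FBS RPMI. A CellTiter-Glo luminescence read gave % activity for curve fitting.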
IL1B secr inh = qHTS for Inhibitors of Inflammasome Signaling: IL-1-beta AlphaLISA Primary Screen. THP-1 LPS/ATP IL-1B secretion, AlphaLISA, 16 h; hits give low values. activity change, % at 57.5 µM. 360,000 tested, 4.7% active; in the data active means activity change below about -50%; inconclusive means mostly about -30% to -49%
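THP-1 cells pretreated 1 hr with compounds (up to 57.5 uM final), then stimulated with LPS (250 ng/mL final) plus ATP (1.25 mM final); secreted IL-1B measured by AlphaLISA after 16 hr, decreased signal indicating inhibition.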
HT1080-NT tox = qHTS for induction of synthetic lethality in tumor cells producing 2HG: qHTS for the HT-1080-NT fibrosarcoma cell line. HT-1080-NT fibrosarcoma viability, CellTiter-Glo ATP luminescence, 48 h. 360,000 tested, 1.6% active. Potency, µM (top dose mostly 46.1 µM), inactives show top-dose activity, negative = less viability, hits mostly cytotoxic;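 further: NT is the 2HG producing partner of a matched IDH1 knockdown line; potency means the concentration at half of the fitted maximal effect; 0% = DMSO-treated cells and -100% = media-only wells without cells; nearly all actives have a fitted effect of over 55% in size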
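Luminescent CellTiter-Glo readout after 48 hours of compound exposure at 37 degrees C defined viability of HT-1080-NT cells. Activity was normalized to DMSO wells and cell-free media wells; concentration-response curves were fitted and assigned curve classes.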
DT40 TDP1 no CPT = qHTS for Inhibitors of human tyrosyl-DNA phosphodiesterase 1 (TDP1): qHTS in cells in absence of CPT; 420,000 tested, 15% active; DT40 Tdp1-/- hTDP1 cells, no CPT, ATP luminescence, 48 h; AID 686978, 2013; Potency, µM (highest dose often 46.2 µM), without a hit: at the highest dose activity change, negative = growth inhibition, hits mostly inhibitors; further: potency means the concentration at half of the fitted maximal effect; nearly all actives have a fitted effect of over 55% in size
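Camptothecin absent (DMSO only). Human TDP1-complemented DT40 knockout cells, 400 cells/well, 37 °C for minimum 48 hr; ATP measured via CellTiter-Glo, 30 min dark incubation, luminescence.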
ELG1 DNA repair = qHTS screen for small molecules that inhibit ELG1-dependent DNA repair in human embryonic kidney (HEK293T) cells expressing luciferase-tagged ELG1; HEK293T ELG1-luciferase reporter, luminescence, 16 h; DNA damage induced by 5-fluorouridine; Potency, µM (series often up to 46.1 µM), without a hit: top-dose activity change, negative = inhibition, usual class: inhibitors; 330,000 tested, 2.3% active; further: potency means the concentration at half of the fitted maximal effect; nearly all actives have a fitted effect of over 55% in size
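Overnight (16 hr) co-exposure of 2,000 cells/well to 5-fluorouridine and compound at 37 °C preceded detection. Luciferase was quantified via ONE-Glo luminescence; loss of signal denotes inhibition.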
An asterisk follows results filed as active; u = inconclusive; x = not tested or not shown. Most compounds without a hit are left out; they make up all but 19% or so of the library. Unless noted, the call rests on the fitted dose curve; in most records, active means well fitted curve in the direction sought with a large enough effect; inconclusive means small, poorly fitted or top-dose-only effect, or another doubt; inactive means no such curve, though single readings can be large; an effect the other way counts as inactive or inconclusive. Unless noted, on the % scale 0 is the no-effect control and ±100 the full control effect.

SMILES | TDP1 cell CPT | HT1080 IDH1KD tx | IL1B secr inh | HT1080-NT tox | DT40 TDP1 no CPT | ELG1 DNA repair
Cc1cccc(C)c1-n1nnnc1C(c1ccccc1OC(F)(F)F)N1CCC(n2c(=O)[nH]c3ccccc32)CC1 (centres undefined) | 8.2µM* | -1% | -81* | 17% | 5.8µM* | x
CCOCN(C(=O)CCl)c1c(C)cccc1CC | u | 4% | -60* | -5% | u | u
CCOC(=O)[C@]12Cc3cc4ccccc4cc3[C@H]1N(Cc1ccccc1)C(=O)c1ccccc12 | 16µM* | 15µM* | -110* | 16µM* | 21µM* | x
O=C(Nc1cccc(Cl)c1)OC1CN2CCC1CC2 (centres undefined) | 5.2µM* | 0% | u | -1% | 5.2µM* | u
Cc1oc(-c2ccc(Cl)cc2)nc1CN1CCC(C(=O)NCCCN2CCN(c3cccc(Cl)c3)CC2)CC1 | 5.2µM* | x | x | x | 2.6µM* | x
Cc1cc(OCC(=O)N2CCC(C(=O)O)CC2)c2c3c(c(=O)oc2c1)CCCC3 | -6% | 7% | 4 | 1% | -6% | -29%
CCOC(=O)[C@]12Cc3cc(OC)ccc3[C@H]1N(C1CCCCC1)C(=O)c1ccccc12 | 2.1µM* | 2.3µM* | -122* | 2.6µM* | 2.3µM* | x
CCN(CC)C(=O)c1ccc(NC(=O)CCCSc2ccccc2)cc1 | -2% | 0% | -11 | 12% | u | -14%
COc1cc(C(=O)NN=Cc2ccc(N(CCCl)CCCl)cc2)cc(OC)c1OC | u | 4.1µM* | 54 | u | u | x
COC(=O)C1=C(c2ccc(Cl)c(C(F)(F)F)c2)C[C@@H]2CC[C@H]1N2C(=O)NCCOc1ccc(OC)cc1 | u | u | -63* | u | u | u
COc1ccc(N2CCN(C(=O)CCCCCn3c(=S)[nH]c4ccc(N5CCOCC5)cc4c3=O)CC2)cc1 | 4.1µM* | -18% | -22 | -22% | 2.9µM* | x
COc1cccc(C2Nc3ccccc3C(=O)N2Cc2ccccc2)c1 (centres undefined) | -2% | 4% | u | 3% | u | x
COC(=O)C1=C(c2ccc(S(C)(=O)=O)cc2)C[C@@H]2CC[C@H]1N2C(=O)NCc1cccc2ccccc12 | 29µM* | 11% | -11 | 8% | x | x
O=C(Nc1ccccc1Cl)OC1CN2CCC1CC2 (centres undefined) | -15% | -16% | -24 | -12% | u | u
CC(C)CC(NC(=O)CCCNC(=O)CCC(=O)OC1O[C@H]2OC3(C)CC[C@H]4[C@H](C)CCC(C1C)C24OO3)C(=O)O (some centres undefined) | 0.21µM* | 18µM* | -5 | 23µM* | 0.18µM* | u
COc1cc(C[C@@H](C)N)c(OC)cc1I | u | 5% | -64* | 25% | u | u
Cc1cc(-c2ccc(C)c(S(=O)(=O)N3CCOc4ccc(Cl)cc43)c2)on1 | 21µM* | x | x | x | 13µM* | x
COC(=O)C1=C(c2ccc(F)cc2OCc2ccccc2)C[C@@H]2CC[C@H]1N2C(=O)NCc1ccco1 | u | -2% | 1 | -4% | u | -8%
Cc1cc(-c2nnn(CCCOC(C)(C)C)c2C)ccc1-c1cn(CCCOC(C)(C)C)nn1 | 8.2µM* | 8% | 25 | -4% | 6.5µM* | x
O=C1CC(c2ccccc2)CN1 (centres undefined) | 2% | 9% | 2 | 15% | 2% | -10%
COc1ccc(-n2nnnc2C(c2ccccc2)N2CCC(n3c(=O)[nH]c4ccccc43)CC2)cc1 (centres undefined) | 16µM* | u | u | u | 15µM* | x
O=C(COc1ccc(S(=O)(=O)N2CCCCC2)cc1)N1CCN(Cc2ccccc2)CC1 | u | -1% | 9 | 1% | u | u

High-throughput results (PubChem)
